Assay results as given in PubChem BioAssay (NCI).
About 79,000 compounds went through this panel and 15% of them were active in at least one assay; those are over-represented in the sample as a whole. Activity calls are given as the source filed them. No stated cut-off is given here; in the data, active means growth inhibition above about 70%; inactive means the rest.

Legend:
[1] = NCI Yeast Anticancer Drug Screen. Data for the rad52 strain (AID 147);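 further: 0% = growth of vehicle-treated control cultures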; settings: S. cerevisiae rad52 mutant growth inhibition, stronger effect = higher value
Method in brief: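 Growth of repair-deficient yeast cells was compared between compound-treated and vehicle-treated cultures to give percent inhibition.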

[2] = NCI Yeast Anticancer Drug Screen. Data for the wt1 strain (AID 149);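 further: 0% = growth of vehicle-treated wt1 cultures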; settings: S. cerevisiae wt1 strain (SPY 50644) growth inhibition, stronger effect = higher value
Method in brief: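 Each compound is tested on wt1 yeast and the loss of growth versus vehicle gives the inhibition value.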

[3] = NCI Yeast Anticancer Drug Screen. Data for the rad50EPP+ strain (AID 151);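 further: 0% = growth of vehicle-treated control cultures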; settings: S. cerevisiae rad50 mutant strain, stronger effect = higher value
Method in brief: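 Measured: growth inhibition of rad50EPP+ yeast. Reference: vehicle-treated controls. Screen uses strains with defined genetic alterations in DNA damage repair or cell cycle control.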

[4] = NCI Yeast Anticancer Drug Screen. Data for the mgt1 strain (AID 153); settings: S. cerevisiae mgt1 mutant growth inhibition, stronger effect = higher value
Method in brief: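 Compounds were applied to mgt1 mutant yeast, and growth was then compared against vehicle-treated control cultures to give percent inhibition.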

[5] = NCI Yeast Anticancer Drug Screen. Data for the rad50 strain (AID 155);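 further: 0% = growth of vehicle-only cultures of the same strain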; settings: S. cerevisiae rad50 strain growth inhibition, stronger effect = higher value
Method in brief: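 Vehicle-treated cultures provide the reference for the growth inhibition reported for compound-exposed, repair-deficient yeast.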

[6] = NCI Yeast Anticancer Drug Screen. Data for the mec2-1 strain (AID 157); settings: S. cerevisiae mec2-1 strain, stronger effect = higher value
Method in brief: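 Compounds were applied to mec2-1 yeast cells. Their growth was then compared with that of vehicle-treated cultures to give growth inhibition.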

[7] = NCI Yeast Anticancer Drug Screen. Data for the rad14 strain (AID 159);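 further: 0% = growth of vehicle-treated control cultures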; settings: S. cerevisiae rad14 strain growth inhibition, stronger effect = higher value
Method in brief: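 Inhibition of growth is reported for a repair-deficient yeast mutant following compound treatment, calculated relative to cultures that received vehicle.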

[8] = NCI Yeast Anticancer Drug Screen. Data for the sgs1 mgt1 strain (AID 161);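 further: 0% = growth of cultures given vehicle only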; settings: S. cerevisiae sgs1 mgt1 strain, stronger effect = higher value
Method in brief: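 Growth of a repair-deficient yeast mutant was monitored after compound treatment and expressed as inhibition relative to vehicle-treated cultures.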

[9] = NCI Yeast Anticancer Drug Screen. Data for the CLN2oe strain (AID 163);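 further: 0% = growth of vehicle-only control cultures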; settings: S. cerevisiae CLN2oe strain, stronger effect = higher value
Method in brief: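 Cells of an engineered yeast line with disturbed cell-cycle regulation are treated with compound. Inhibition of growth is then calculated relative to the vehicle-treated reference.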

[10] = NCI Yeast Anticancer Drug Screen. Data for the cln2 rad14 strain (AID 165);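 further: 0% = growth equal to vehicle treated cultures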; settings: S. cerevisiae cln2 rad14 strain, stronger effect = higher value
Method in brief: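 Strain: cln2 rad14 yeast, altered in cell cycle control and DNA damage repair. Read-out: growth inhibition vs vehicle.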

[11] = NCI Yeast Anticancer Drug Screen. Data for the bub3 strain (AID 167); settings: S. cerevisiae bub3 mutant strain, stronger effect = higher value
Method in brief: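 Mutant yeast screening strain plus compound; vehicle-treated cultures serve as the 0% inhibition reference.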

[12] = NCI Yeast Anticancer Drug Screen. Data for the wt2 strain (AID 169); settings: S. cerevisiae wt2 strain growth inhibition, stronger effect = higher value
Method in brief: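 Growth of compound-treated yeast is measured and expressed as inhibition relative to vehicle-only controls.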

[13] = NCI Yeast Anticancer Drug Screen. Data for the mlh1 strain (AID 171);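 further: 0% = growth of vehicle-treated control cultures of the same strain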; settings: S. cerevisiae mlh1 strain growth inhibition, stronger effect = higher value
Method in brief: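 Test agents were incubated with yeast bearing a defined DNA damage repair or cell cycle control alteration; values are growth inhibition normalised to vehicle-treated cultures.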

[14] = NCI Yeast Anticancer Drug Screen. Data for the sgs1 strain (AID 173);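 further: 0% = growth of vehicle-only control cultures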; settings: S. cerevisiae sgs1 mutant, stronger effect = higher value
Method in brief: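 Strain with an altered DNA repair or cell cycle pathway exposed to compound. Growth then measured. Value = inhibition versus vehicle control.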

[15] = NCI Yeast Anticancer Drug Screen. Data for the mlh1 rad18 strain (AID 175); settings: S. cerevisiae mlh1 rad18 strain growth inhibition, stronger effect = higher value
Method in brief: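 A repair-deficient yeast strain is exposed to test compound, and growth is scored relative to vehicle-treated controls.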

[16] = NCI Yeast Anticancer Drug Screen. Data for the rad18 strain (AID 177); settings: S. cerevisiae rad18 mutant growth inhibition, stronger effect = higher value
Method in brief: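 DNA-repair-defective yeast; compound treatment; growth inhibition scored against vehicle.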

[17] = at 5.0 µM (retest, dose inferred, filed as 0.5)
[18] = at 50.0 µM (retest, dose inferred, filed as 5.0)

Measured: growth inhibition

COc1ccc(C(C)c2cc3c(cc2OCC(C)=O)OCO3)cc1 (stereo unspecified)
active: [1]; at 100.0 µM 73% | [5]; at 100.0 µM 84% | [6]; at 100.0 µM 73% | [9]; at 100.0 µM 76% | [11]; at 100.0 µM 86% | [12]; at 100.0 µM 75% | [13]; at 100.0 µM 76% | [14]; at 100.0 µM 77% | [16]; at 100.0 µM 84%
inactive: [1]; at 1.2 µM -3% | [1]; at 3.7 µM 0% | [1]; at 11.0 µM 1% | [1]; at 33.0 µM -1% | [2]; at 1.2 µM -2% | [2]; at 3.7 µM -3% | [2]; at 11.0 µM -5% | [2]; at 33.0 µM -8% | [2]; at 100.0 µM 49% | [3]; at 1.2 µM -3% | [3]; at 3.7 µM 1% | [3]; at 11.0 µM 3% | [3]; at 33.0 µM 12% | [3]; at 100.0 µM 11% | [4]; at 1.2 µM -3% | [4]; at 3.7 µM -2% | [4]; at 11.0 µM -4% | [4]; at 33.0 µM -7% | [4]; at 100.0 µM 42% | [5]; at 1.2 µM 2% | [5]; at 3.7 µM 45% | [5]; [17] 1% | [5]; at 11.0 µM 26% | [5]; at 33.0 µM 9% | [5]; [18] 14% | [5]; at 50.0 µM -11.3% | [6]; at 1.2 µM -3% | [6]; at 3.7 µM -1% | [6]; [17] -5% | [6]; at 11.0 µM 0% | [6]; at 33.0 µM -4% | [6]; [18] 7% | [6]; at 50.0 µM -15.1% | [7]; at 1.2 µM -2% | [7]; at 3.7 µM -3% | [7]; at 11.0 µM -3% | [7]; at 33.0 µM 1% | [7]; at 100.0 µM 38% | [8]; [17] -4% | [8]; [18] 35% | [8]; at 50.0 µM 9.55% | [9]; at 1.2 µM -4% | [9]; at 3.7 µM -3% | [9]; at 11.0 µM -2% | [9]; at 33.0 µM -10% | [10]; [17] -6% | [10]; [18] 9% | [10]; at 50.0 µM -48.7% | [11]; at 1.2 µM 2% | [11]; at 3.7 µM 8% | [11]; [17] 5% | [11]; at 11.0 µM 17% | [11]; at 33.0 µM 40% | [11]; [18] 66% | [11]; at 50.0 µM -26.4% | [12]; at 1.2 µM -3% | [12]; at 3.7 µM 4% | [12]; at 11.0 µM -5% | [12]; at 33.0 µM -6% | [13]; at 1.2 µM -3% | [13]; at 3.7 µM -4% | [13]; at 11.0 µM -4% | [13]; at 33.0 µM -3% | [14]; at 1.2 µM -3% | [14]; at 3.7 µM -2% | [14]; at 11.0 µM -1% | [14]; at 33.0 µM -4% | [15]; [17] -5% | [15]; [18] 45% | [15]; at 50.0 µM 11.4% | [16]; at 1.2 µM -2% | [16]; at 3.7 µM 2% | [16]; at 11.0 µM 6% | [16]; at 33.0 µM 11%

COC(=O)c1ccccc1N=NNc1cccc(SC)c1
active: [1]; at 33.0 µM 89% | [1]; at 100.0 µM 88% | [2]; at 33.0 µM 90% | [2]; at 100.0 µM 88% | [4]; at 33.0 µM 92% | [4]; at 100.0 µM 88% | [5]; at 33.0 µM 93% | [5]; at 50.0 µM 86.8% | [5]; at 100.0 µM 87% | [6]; at 33.0 µM 93% | [6]; at 50.0 µM 85.7% | [6]; at 100.0 µM 89% | [7]; at 33.0 µM 93% | [7]; at 100.0 µM 87% | [8]; [18] 94% | [8]; at 50.0 µM 88.8% | [9]; at 33.0 µM 93% | [9]; at 100.0 µM 85% | [10]; [18] 87% | [10]; at 50.0 µM 86% | [11]; at 33.0 µM 94% | [11]; [18] 87% | [11]; at 50.0 µM 85.9% | [11]; at 100.0 µM 89% | [12]; at 33.0 µM 93% | [12]; at 100.0 µM 89% | [13]; at 33.0 µM 94% | [13]; at 100.0 µM 88% | [14]; at 33.0 µM 93% | [14]; at 100.0 µM 84% | [15]; at 50.0 µM 85.2% | [16]; at 33.0 µM 94% | [16]; at 100.0 µM 89%
inactive: [1]; at 1.2 µM 11% | [1]; at 3.7 µM 13% | [1]; at 11.0 µM 23% | [2]; at 1.2 µM -14% | [2]; at 3.7 µM -31% | [2]; at 11.0 µM -27% | [3]; at 1.2 µM 9% | [3]; at 3.7 µM 21% | [3]; at 11.0 µM 39% | [3]; at 33.0 µM 47% | [3]; at 100.0 µM 36% | [4]; at 1.2 µM -16% | [4]; at 3.7 µM -18% | [4]; at 11.0 µM -3% | [5]; at 1.2 µM 12% | [5]; at 3.7 µM 16% | [5]; [17] 30% | [5]; at 11.0 µM 28% | [5]; [18] 41% | [6]; at 1.2 µM 1% | [6]; at 3.7 µM 9% | [6]; [17] 40% | [6]; at 11.0 µM 19% | [6]; [18] 39% | [7]; at 1.2 µM -11% | [7]; at 3.7 µM -21% | [7]; at 11.0 µM -6% | [8]; [17] 1% | [9]; at 1.2 µM -17% | [9]; at 3.7 µM 12% | [9]; at 11.0 µM -9% | [10]; [17] 42% | [11]; at 1.2 µM 12% | [11]; at 3.7 µM 6% | [11]; [17] 3% | [11]; at 11.0 µM 25% | [12]; at 1.2 µM -11% | [12]; at 3.7 µM -18% | [12]; at 11.0 µM 8% | [13]; at 1.2 µM 2% | [13]; at 3.7 µM 4% | [13]; at 11.0 µM 17% | [14]; at 1.2 µM -6% | [14]; at 3.7 µM -13% | [14]; at 11.0 µM 16% | [15]; [17] 21% | [15]; [18] 36% | [16]; at 1.2 µM -10% | [16]; at 3.7 µM -13% | [16]; at 11.0 µM 11%
